Most compounds without a hit are left out; they make up all but 2.4% or so of the library.
GLS inhibitor – blocks human kidney-isoform glutaminase activity | O94925 | GLS enzymatic activity, qHTS titration | Potency, µM (doses to about 45.5 µM), actives largely listed as inhibitors | hit rate 0.21% among 410,000 | AID 624170
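Human kidney-isoform GLS in 45 mM KH2PO4 pH 8.2, 0.02% Tween-20, with compound, started with 1mM L-Glutamine (added stock). Glutamate oxidase/HRP/Amplex red coupled fluorescence read at start and after 30 min at RT.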
KAT2A inh – inhibitors of human GCN5L2 histone acetyltransferase | GCN5L2 HAT assay, ThioGlo1 CoA-SH fluorescence | Potency, µM (highest dose often 58.9 µM), actives largely listed as inhibitors | hit rate 0.21% among 390,000 | AID 504327
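Titration-based screen in which CoA formation is detected via maleimide probe ThioGlo1 (50uM) turning fluorescent on thiol reaction; substrates H3(1-25) 75uM and acetyl-CoA 70uM, GCN5L2 20nM, 20 min incubation at room temperature.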
Pol beta inh – blocks human DNA polymerase beta activity; Potency, µM (doses to about 114 µM), most hits filed as inhibitors; Pol beta primer extension/strand displacement, fluorescence kinetic; P06746; hit rate 1.3% among 340,000
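Homogeneous kinetic assay of primer extension and strand displacement by 10 nM Pol beta, preincubated 15 min at room temperature with compound before 50 nM substrate (final) was added. Read at 0 and 10 min; four-parameter Hill fit.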
Pol kappa inh – inhibitors of human DNA polymerase kappa. hit rate 0.53% among 400,000. AID 588579. purified Pol kappa, fluorescent DNA synthesis assay, 10 min. Potency, µM (series often up to 107 µM), actives largely listed as inhibitors. Q9UBT6
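Enzyme at 10 nM met test compounds for 15 min at room temperature. Substrate addition (50 nM final) began the reaction, which was monitored by fluorescence at 0 and 10 min.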
Pol eta inh – blocks human DNA polymerase eta activity; Potency, µM (top dose mostly 114 µM), actives largely listed as inhibitors; Q9Y253; hit rate 1.2% among 390,000; recombinant Pol eta, fluorescent DNA replication assay; AID 588591
Target sequence (Q9Y253 whole entry, looked up): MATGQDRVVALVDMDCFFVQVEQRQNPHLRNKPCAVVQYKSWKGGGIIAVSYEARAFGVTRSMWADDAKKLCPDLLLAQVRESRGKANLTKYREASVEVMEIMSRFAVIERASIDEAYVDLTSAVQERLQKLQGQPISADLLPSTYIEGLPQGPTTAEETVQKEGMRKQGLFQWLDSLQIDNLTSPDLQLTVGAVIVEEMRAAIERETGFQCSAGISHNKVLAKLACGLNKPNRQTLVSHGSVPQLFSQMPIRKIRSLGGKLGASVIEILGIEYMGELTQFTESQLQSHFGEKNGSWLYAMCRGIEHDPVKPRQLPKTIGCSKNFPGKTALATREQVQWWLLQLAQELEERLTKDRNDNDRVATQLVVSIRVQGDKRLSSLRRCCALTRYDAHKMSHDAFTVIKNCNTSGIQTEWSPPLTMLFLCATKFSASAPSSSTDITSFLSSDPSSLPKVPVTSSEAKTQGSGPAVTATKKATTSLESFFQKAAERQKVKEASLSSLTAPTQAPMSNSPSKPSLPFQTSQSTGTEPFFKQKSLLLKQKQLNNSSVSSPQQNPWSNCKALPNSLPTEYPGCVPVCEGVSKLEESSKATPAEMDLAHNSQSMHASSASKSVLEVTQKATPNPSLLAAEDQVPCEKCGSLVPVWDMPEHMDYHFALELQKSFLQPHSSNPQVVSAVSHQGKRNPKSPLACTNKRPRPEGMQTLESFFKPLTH
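Pol eta at 10 nM preincubated with compounds 15 min at room temperature; reaction started with fluorescent substrate (50 nM final) and read kinetically at 0 and 10 min.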
Pol iota inh – inhibitors of human DNA polymerase iota; Q9UNA4; Pol iota fluorescent replication assay, 10 min; Potency, µM (doses to about 115 µM), hits mostly inhibitors; hit rate 1% among 390,000; AID 588590
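Fluorescent replication assay read twice, at 0 min and 10 min after adding 50 nM (final) substrate. Enzyme (10 nM) and compounds were first incubated 15 min at room temperature; enzyme-free buffer wells were negative controls.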
Each line names hits and unclear results; the compound was inactive in the other large screens; ! = a repeat was not active. Calls follow the shape of the dose curve; as a rule, active = well fitted inhibition curve with a large enough effect; inconclusive = small, poorly fitted or top-dose-only effect, or another doubt; inactive = no such curve, though single readings can be large or run the other way.

O=C(c1ccc(COc2c(F)c(F)c(F)c(F)c2F)o1)N1CCN(Cc2ccc3c(c2)OCO3)CC1	Pol beta inh 45µM, Pol kappa inh inconclusive, Pol eta inh inconclusive, Pol iota inh inconclusive
COc1ccc2c(c1)CCc1c(C(=O)Nc3c(C)nn(Cc4c(Cl)cccc4Cl)c3C)noc1-2	none
C=CCN=C1NN=C(c2cc(C)n(CCOC)c2C)CS1	none
O=C(CSC(=S)N1CCCC1)c1cc(Br)cc(Br)c1O	GLS inhibitor inconclusive, Pol beta inh 50µM, Pol kappa inh inconclusive, Pol eta inh inconclusive, Pol iota inh inconclusive
CCCCN1/C(=C/c2ccc3ccccc3[n+]2CC)Sc2ccccc21	Pol beta inh 50.1µM
COc1cccc(/C=N/NC(=O)c2cc(-c3ccccn3)nc3ccccc23)c1O	none (no result: Pol beta inh)
COc1cc(N=c2ssnc2Cl)c(OC)cc1Cl	GLS inhibitor 16µM!, KAT2A inh 11µM, Pol iota inh 20µM
O=C1/C(=C\c2cc(Br)cc(Br)c2O)SC(=S)N1Cc1ccccc1	Pol beta inh 35µM, Pol eta inh 79µM, Pol iota inh 3.2µM
COc1cc(C2(c3ccc(O)c(OC)c3)C(=O)Nc3c(C)cc(Br)cc32)ccc1O	GLS inhibitor 2.5µM (no result: KAT2A inh, Pol beta inh)
O=c1[nH]c(Nc2nc3ccccc3o2)nc2c1CCCC2	none
CC[C@H]1OC(=O)[C@H](C)[C@@H](O[C@H]2C[C@@](C)(OC)[C@@H](O)[C@H](C)O2)[C@H](C)[C@@H](O[C@@H]2O[C@H](C)C[C@H](N(C)C)[C@H]2O)[C@](C)(O)C[C@H](C)C(=NOCOCCOC)[C@H](C)[C@@H](O)[C@]1(C)O	none (no result: KAT2A inh, Pol beta inh, Pol kappa inh, Pol eta inh, Pol iota inh)
COc1ccc(NC(=O)CSc2nnc(-c3ccco3)c(-c3ccco3)n2)cc1OC	Pol kappa inh inconclusive, Pol eta inh 50µM, Pol iota inh inconclusive
CC(C)(C)c1ccc(C(=O)C[n+]2cccc(Br)c2)cc1	none (no result: GLS inhibitor, KAT2A inh, Pol beta inh, Pol eta inh)
NC1=C(Br)C(=O)c2ncccc2C1=O	Pol eta inh 18µM, Pol iota inh 11µM (no result: KAT2A inh, Pol beta inh)
O=C(O)c1ccc(N2C(=O)c3[nH]nc(-c4ccccc4)c3C2c2ccccc2)cc1 (stereo unspecified)	GLS inhibitor inconclusive
COc1cc(/C=C2\C(=O)NN(c3ccc(C)cc3)C2=O)cc([N+](=O)[O-])c1O	Pol beta inh inconclusive, Pol eta inh 22µM
Cc1cc(C)c(S(=O)(=O)/N=C2\C=C(NS(=O)(=O)c3ccccc3)C(=O)c3ccccc32)c(C)c1	Pol iota inh inconclusive
OC[C@H]1OC(O)[C@@H](O)[C@@H](O)[C@H]1O (stereo partly specified)	none (no result: GLS inhibitor, Pol beta inh, Pol eta inh, Pol iota inh)
COc1cc(/C=N/N2C(=O)CSC2=S)ccc1O	Pol kappa inh 79.4µM, Pol iota inh 12.6µM
COc1ccc(-n2ncc(C(=O)NCCc3ccsc3)c2C2CCN(C(=O)OC(C)(C)C)CC2)cc1	none
N=c1n(CCO)c2ccccc2n1Cc1ccccc1F	none
Cc1cc(-c2nnc(SCC(=O)Nc3ccc(C)c(C)c3)n2N)n[nH]1	Pol beta inh 2µM
COc1cc(/C=C/c2cncc(/C=C/c3cc(OC)c(OC)c(OC)c3)c2)cc(OC)c1OC	none (no result: GLS inhibitor, KAT2A inh, Pol beta inh, Pol eta inh)
O=C(O)COc1ccccc1/C=N/NC(=O)c1cc2ccccc2cc1O	Pol kappa inh inconclusive, Pol iota inh 14µM
COc1cccc2c1Oc1ncccc1N(c1ccc(C(=O)NCc3cccc(C)c3)s1)C2	Pol kappa inh inconclusive, Pol iota inh 89µM
Cc1cccc(NC(=O)C(=O)NCC(c2cccnc2)N2CCOCC2)c1 (stereo unspecified)	none
COC/C=C/C1=CC2=CC(=O)C(C)(OC(=O)c3cnc4ccccc4n3)C(=O)C2=CN1c1ccccc1 (stereo unspecified)	Pol beta inh inconclusive, Pol kappa inh 79µM, Pol eta inh 25µM, Pol iota inh inconclusive
O=C1CCCC2=C1C(c1ccncc1)c1c(nc(SCc3ccccc3Cl)[nH]c1=O)N2 (stereo unspecified)	Pol beta inh inconclusive, Pol eta inh inconclusive
COc1ccc(NC(=S)Nc2ccc3nsnc3c2)cc1	Pol eta inh 7.08µM, Pol iota inh 3.55µM
CC(=O)N(c1ccc2oc(=O)sc2c1)S(=O)(=O)c1ccc(C(=O)O)cc1	KAT2A inh inconclusive, Pol kappa inh inconclusive, Pol eta inh 35.5µM, Pol iota inh 3.55µM
O=C(O)c1ccc(S(=O)(=O)c2ccc3c(c2)C(=O)N(NC(=O)c2ccc(O)cc2)C3=O)cc1	Pol beta inh 28µM
CN(CC(=O)Nc1cccc(F)c1)C(=O)c1ccc(OCc2cn3ccccc3n2)cc1	Pol iota inh 45µM (no result: Pol beta inh)

Screens: PubChem BioAssay, National Center for Advancing Translational Sciences (NCATS)
